# Data published in PubChem BioAssay AID1851 (National Center for Advancing Translational Sciences (NCATS), 2009).
# Hit rate of the full screen: of about 16,000 compounds, about 5,100 (32%) were called active. Inconclusive results (about 25%) are left out. Calls come from the whole dose curve; as a rule, active = well fitted curve in the direction sought with a large enough effect; inconclusive = small, poorly fitted or top-dose-only effect, or effect the other way; inactive = no such curve, though single readings can be large or run the other way. This is one part of the list.
# Target: Cytochrome P450 3A4 (Homo sapiens) (UniProt P08684)
# Assay: Cytochrome panel assay with activity outcomes
# Details: recombinant CYP, pro-luciferin dealkylation, luminescence, p450-cyp3a4; series mostly up to 57.1 µM
# Description: The P450 gene superfamily is involved in the metabolism and clearance of xenobiotics. This assay used various human CYP P450 isozymes to measure the dealkylation of various pro-luciferin substrates to luciferin. The luciferin is then measured by luminescence after the addition of a luciferase detection reagent. Pro-luciferin substrate concentration in the assay was equal to its KM for its CYP P450 isozyme. Inhibitors and some substrates limit the production of luciferin, and decrease measured luminescence.
# NCGC Assay Protocol Summary:
# 1, Reagent, 2 uL, Isozyme and Pro-Luciferin
# 2, Library compounds, 23 nl, 40 uM to 0.24 nM dilution series
# 3, Controls, 23 nl, Isozyme specific inhibitor
# 4, Reagent, 2 uL, NADPH regeneration solution
# 5, Incubation time, 60 min, Isozyme specific temperature
# 6, Reagent, 4ul, Detection reagent
# 7, Incubation time, 20 min, Isozyme specific temperature
# 8, Detection, 1 sec, ViewLux luminescent read
# The luciferase-based P450-GloTM Screening Systems were obtained from Promega (Madison, WI) for CYP 1A2 (V9770), CYP 2C9 (V9790), CYP2 C19 (V9880), CYP 2D6 (V9890), and CYP 3A4 Luciferin-PPXE (V9910) and were adapted for 1,536-well microplates and an automated protocol. The control compounds furafylline for 1A2 (F124), sulfaphenazole for CYP 2C9 (S0758), ketoconazole for CYP 2C19 (K1003), quinidine for 2D6 (Q3625), and ketoconazole for 3A4 (K1003) were purchased from Sigma Aldrich (St. Louis, MO). Recombinant P450 enzymes were obtained from baculovirus constructs expressed in insect cells (BD/Gentest).
# Medium-binding white solid Kalypsys plates used. Mixtures kept on ice. 1A2: 10 nM 1A2, 100 uM Luc-ME, 100 mM KPO4; 2C9: 10 nM 2C9, 100 uM Luc-H, 25 mM KPO4; 2C19: 5 nM 2C19, 10 uM Luc-H EGE, 50 mM KPO4; 2D6: 5 nM 2D6, 30 uM Luc-ME EGE, 100 mM KPO4; 3A4: 10 nM, 25 uM Luc-PPXE. All amounts are reflected in their final concentration, working concentration is 2x.
# NADPH regeneration solution: 1.3 mM NADP+, 3.3 mM glucose-6-phosphate, 3.3 mM MgCl2, 0.4 U/mL glucose-6-phosphate dehydrogenase for all isozymes, 200 mM KPO4 for 3A4. Mixture prepared at RT but kept on ice during automated run.
# RT incubation in auxilliary plate hotel for 1A2, 2D6, and 3A4; 37C for 2C9 and 2C19.
# Keywords: P450, CYP1A2, CYP2C19, CYP2C9, CYP2D6, CYP3A4, Luciferase, MLSMR, MLSCN, NIH Roadmap, qHTS, NCGC
# % is set by controls: 0 for no effect and ±100 for the full control effect.
# Sequence of Cytochrome P450 3A4 (Homo sapiens) (P08684 whole entry, looked up): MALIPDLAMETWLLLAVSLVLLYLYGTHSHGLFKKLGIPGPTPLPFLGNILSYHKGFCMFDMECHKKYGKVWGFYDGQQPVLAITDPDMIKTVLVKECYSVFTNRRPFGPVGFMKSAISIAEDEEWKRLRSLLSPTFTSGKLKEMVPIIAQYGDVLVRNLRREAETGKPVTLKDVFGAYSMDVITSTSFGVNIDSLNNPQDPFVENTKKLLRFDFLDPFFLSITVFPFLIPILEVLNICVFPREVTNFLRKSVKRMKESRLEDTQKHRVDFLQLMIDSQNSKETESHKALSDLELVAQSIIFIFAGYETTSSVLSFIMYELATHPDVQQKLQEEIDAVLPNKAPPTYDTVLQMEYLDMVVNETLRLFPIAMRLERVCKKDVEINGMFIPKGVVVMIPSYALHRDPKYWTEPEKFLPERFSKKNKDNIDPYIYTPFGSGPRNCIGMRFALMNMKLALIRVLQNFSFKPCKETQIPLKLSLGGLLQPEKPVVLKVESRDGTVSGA
Structure (SMILES),"activity, negative = inhibition",AC50
COc1cc2c(cc1OC)CN(CC(=O)Nc1ccc3c(c1)OCO3)CC2,,3.55 µM (active)
COC(=O)c1ccc(NC(=O)C2CCCCC2C(=O)O)cc1 (stereo unspecified),,inactive
COc1ccc2[nH]cc(CCNc3ncncc3-c3ccccc3OC)c2c1,,0.126 µM (active)
COc1cc(OC)nc(NC(C)=O)n1,,inactive
CC(=O)OC[C@@H]1O[C@@H](O/N=C2/C[C@@H](O)[C@@H](O)[C@@H]3[C@@H]4C(=O)N(Cc5ccccc5)C(=O)[C@H]4CC[C@@H]23)[C@H](OC(C)=O)[C@H](OC(C)=O)[C@@H]1OC(C)=O,-27.9% [at 11.4 µM] (inactive),
N[C@H](CCC(=O)N[C@H](CSN=O)C(=O)NCC(=O)O)C(=O)O,,inactive
O=c1[nH]c2ccccc2c2ccccc12,,inactive
CCCc1ncc(C[n+]2ccccc2C)c(N)n1,,inactive
FC(F)(F)c1cc(Sc2ccccc2)nc(-c2ccccn2)n1,22.3% [at 11.4 µM] (inactive),
COc1cc(/C=N/O)cc(Br)c1OCc1cccc(Cl)c1,,14.1 µM (active)
c1ccc([P+](CC[P+](c2ccccc2)(c2ccccc2)c2ccccc2)(c2ccccc2)c2ccccc2)cc1,1.54% [at 11.4 µM] (inactive),
Cc1cc(S(=O)(=O)NCCN(C)C)c(C)s1,,inactive
Cc1ccc(C(=O)N/C(=C\c2ccc([N+](=O)[O-])cc2)C(=O)NCCc2ccccc2)cc1,,0.282 µM (active)
N[C@H](Cn1ccc(=O)n(Cc2ccccc2C(=O)O)c1=O)C(=O)O,,inactive
CC(=O)c1cn(CCCCCCCCCCn2cc(C(C)=O)c(=O)[nH]c2=O)c(=O)[nH]c1=O,2.06% [at 2.29 µM] (inactive),
CCc1sc(-c2c(C#N)c(N)nc3c2CCCCCC3)cc1[N+](=O)[O-],-20.1% [at 2.29 µM] (inactive),
CC(C)(CO)[C@H](O)C(=O)NCCCO,-2.39% [at 25.6 µM] (inactive),
CCC1(C)Cc2c(sc3nnn(CC(=O)Nc4ccc(C)cc4)c(=O)c23)CO1 (stereo unspecified),,14.1 µM (active)
COc1ccc(Nc2ncnc3sc(-c4ccccc4)cc23)cc1,,11.2 µM (active)
O=c1cc(CSc2nnc(-c3cccnc3)n2-c2ccccc2F)nc2sccn12,,2.82 µM (active)
COC(=O)c1ccc(-n2cncn2)c(F)c1,,7.94 µM (active)
COc1ccc(-c2cc(-c3c(O)c(OC)c4occc4c3OC)[nH]n2)cc1OC,,7.94 µM (active)
O=C(O)[C@H]1CCCNC1,,inactive
CC(=O)Nc1ccc(S(=O)(=O)NCCc2ccc(F)cc2)cc1,-13.3% [at 2.29 µM] (inactive),
Cc1ccc(C)c(C(=O)CN2C(=O)c3ccccc3S2(=O)=O)c1,,7.94 µM (active)
O=C(Nc1ccc(F)cc1)c1ccc(-n2ccnc2)nc1,,0.126 µM (active)

Structure (SMILES),"activity, negative = inhibition",AC50
O=C(COC(=O)c1cccnc1Cl)c1ccccc1,,inactive
Cc1ccc(/C=N/n2c(-c3cccs3)n[nH]c2=S)cc1,,11.2 µM (active)
c1ccc2nc(C3=NCCN3)cnc2c1,,inactive
CCCn1nc2cc(C(=O)NCc3ccc4c(c3)OCO4)ccc2c1OCC,32.6% [at 2.29 µM] (inactive),
O=[N+]([O-])c1ccc(Cl)c(-c2ccc(/C=N/c3c(-c4ccco4)nc4ccccn34)o2)c1,,inactive
C/C(CCN1CCCc2nc(C)c(C)cc21)=N\O[C@@H](C)CN1CCCCc2nc(C)c(C)cc21,,3.98 µM (active)
COC(=O)[C@@]1(Cc2ccccc2)[C@H]2c3cc(C(=O)N4CCCC4)n(Cc4ccc(C(F)(F)F)nc4)c3C[C@H]2CN1C(=O)c1ccccc1,,3.16 µM (active)
CCn1cc(C(=O)O)c(=O)c2cnc(N3CCCC3)nc21,,inactive
N/C(=N\c1nc2ccccc2o1)NC(=O)c1ccccc1F,,inactive
CCCNC(=O)OC[C@@H]1O[C@H](CCO/N=C(\C)CCN2CCCc3nc(C)c(C)cc32)C=C[C@@H]1Oc1ccc(OC)cc1,,3.98 µM (active)
CCCC/C=C/C(NC(=O)c1ccc(-c2ccccc2)cc1)c1ccccc1 (stereo unspecified),,inactive
Cc1cccc(-c2nc(CN3CCCC(C(=O)NC4CCCCC4)C3)c(C)o2)c1 (stereo unspecified),,3.16 µM (active)
N[C@H](C(=O)O)[C@@H]1C[C@@H]1C(=O)O,,inactive
Oc1cc2c(cc1O)[C@H](c1ccccc1)CNCC2,,inactive
COc1ccc(-c2coc3cc4oc(=O)cc(C)c4cc23)cc1F,,inactive
COc1ccccc1-c1cncnc1NCc1cccc(C)c1,,0.1 µM (active)
CC(=O)CCCCn1c(=O)c2c(ncn2C)n(C)c1=O,,inactive
CC(C)=CCc1c2c(c3occ(-c4ccc(O)c(O)c4)c(=O)c3c1O)C=CC(C)(C)O2,0.0575% [at 11.4 µM] (inactive),
CN(C)C(=O)c1ccc(-c2ccc3ncnc(NCc4cccs4)c3c2)cc1,,10 µM (active)
COc1ccccc1NC(=O)N1CCCC1C(=O)NCc1ccc2c(c1)OCO2 (stereo unspecified),,0.355 µM (active)
Cc1oc(C(C)(C)C)cc1C(=O)Nc1cccc(/C=C/C(=O)O)c1,,inactive
Cc1ccc(C2CC2C(=O)NN)cc1 (stereo unspecified),,7.94 µM (active)
C[C@@H](N1CCOCC1)[C@@](O)(c1ccccc1)c1ccccn1,-13% [at 11.4 µM] (inactive),
COc1cc(C2C(C(=O)c3ccc(C)o3)=C(O)C(=O)N2CCc2ccccc2)ccc1O (stereo unspecified),,inactive
CN1CCN(c2ncnc3ccc(-c4ccccc4C#N)cc23)CC1,,15.8 µM (active)
CN(C)c1ccc(-c2nc(N(C)C)c3ccccc3n2)cc1,,12.6 µM (active)

Structure (SMILES),"activity, negative = inhibition",AC50
Cc1cnc(CNc2ncncc2-c2cccc(NS(C)(=O)=O)c2)cn1,,3.16 µM (active)
NC(=O)C1(N2CCCCC2)CCN(C(=O)c2cccn3c(=O)c4cc(Cl)ccc4nc23)CC1,,11.2 µM (active)
COC(=O)C1CC1C(NC(=O)[C@@H]1CCCN1)c1ccccc1 (stereo partly specified),,12.6 µM (active)
COc1cc(C2C(C#N)=C(N)N(Nc3ccccc3)C3=C2C(=O)CC(C)(C)C3)ccc1OCc1ccccc1 (stereo unspecified),,2.82 µM (active)
N#CCCn1c(=O)c(-c2cccc(C#N)c2)nc2cnc(Oc3cccc(Cl)c3)nc21,,inactive
CCNC(=O)C1CC(=O)OC12CCCCC2 (stereo unspecified),,inactive
CN(NC(=O)NN)c1ncc(C(F)(F)F)cc1Cl,,14.1 µM (active)
O=C(c1n[nH]c(=O)c2ccccc12)N1CCN(C2c3ccccc3-c3ccccc32)CC1,,11.2 µM (active)
O=C1Cc2c([nH]c3ccc(Br)cc23)-c2ccccc2N1,,12.6 µM (active)
N=C(N)SCCN,,inactive
CS(=O)(=O)Nc1cccc(-c2cc(NCc3cccs3)ncn2)c1,,15.8 µM (active)
O=C(NCCNC[C@@H](O)COc1ccc(O)cc1)N1CCOCC1,,inactive
Cc1ccc2c(c1)nnn2C1CCN(S(=O)(=O)c2ccc(C(=O)N3C(C)CCCC3C)cc2)CC1 (stereo unspecified),,1.41 µM (active)
O=C(Nc1ccc(-n2nncc2-c2ccco2)cc1)c1cc2ccccc2oc1=O,,4.47 µM (active)
COc1cc(NC(=O)COC(=O)c2nc3nc(C)cc(C)n3n2)cc(OC)c1,20% [at 2.29 µM] (inactive),
CCC(C)NC(=O)C1CC(c2ccc(OC)cc2)=NO1 (stereo unspecified),,inactive
Cc1cc(C)n(-c2nc3c(c(=O)[nH]c(=O)n3C)n2CC(C)C)n1,,inactive
COc1ccc(NC(=O)N2CC3(CCN(C(=O)c4cnccn4)CC3)C2)cc1,,inactive
COc1cccc(N=Cc2c[nH][nH]c2=O)c1,,14.1 µM (active)
CN(C)c1ccc(/C=C2/C(=O)N(c3ccc([N+](=O)[O-])cc3)N=C2N2CCOCC2)cc1,,inactive
CCCCCCCCCCCCCCCC[N+](C)(C)CCN(Cc1ccc(OC)cc1)c1ncccn1,,inactive
COc1ccccc1CCn1c(=O)c(-c2ccc(F)cc2)nc2cncnc21,,3.98 µM (active)
CN(C)Cc1ccccc1-c1nccc(NCc2cccs2)n1,,inactive
COc1ccc(-n2c(C)nn(C)c2=O)cc1,,inactive
CCc1c(O)c2c(c(O)c1C(C)=O)C(=O)c1c(cc(O)c(C(=O)O)c1C(=O)O)C2=O,2.06% [at 11.4 µM] (inactive),
CCNc1nnc(-c2ccncc2)s1,-14.1% [at 11.4 µM] (inactive),

Structure (SMILES),"activity, negative = inhibition",AC50
CCCCC#Cc1ccccc1CC(=O)Nc1ccccc1,,1 µM (active)
CS(=O)(=O)Nc1cccc(-c2ccc3ncnc(Nc4ccccc4)c3c2)c1,,10 µM (active)
Cc1ncc(CO)c(CO)c1O,,inactive
CCOC(=O)Nc1ccc(C)cc1NC(=O)OCC,4.11% [at 2.29 µM] (inactive),
Cc1noc(C)c1-c1ccc2ncnc(N(C)Cc3ccco3)c2c1,,25.1 µM (active)
O=C(OCn1nnc2ccccc2c1=O)c1cccnc1,,8.91 µM (active)
O=C(O)CONC(=O)c1cc(OCC(F)(F)F)ccc1OCC(F)(F)F,,inactive
CCCCOc1ccc(-c2nnn(CC(=O)c3c[nH]c4ccccc34)n2)cc1,,inactive
COc1ccccc1-c1nccc(NCc2cccnc2)n1,,2.51 µM (active)
O=C(OCCN1CCCCC1)c1c[nH]c2ccccc12,,inactive
NCC[C@H]1CCC[C@H](CCN)N1,,inactive
Cc1ccc(S(=O)(=O)CCC(=O)Nc2nc3c(s2)CCCC3)cc1,,8.91 µM (active)
CC(=O)/C(=N\N=C(N)N)c1ccccc1,-6.08% [at 11.4 µM] (inactive),
O=[N+]([O-])c1ccc(N/N=C\c2cccn2-c2ccccc2)nc1,0.811% [at 2.29 µM] (inactive),
OCCNc1nc(NCCC2=CCCCC2)nc(N2CCOCC2)n1,,inactive
C=CCn1c(SCc2ccccc2)nc2scc(-c3ccc(C)o3)c2c1=O,,inactive
C=C(CC1([C@@H](NP(=O)(c2ccccc2)c2ccccc2)[C@H]2C[C@@H]2CCN(C(=O)OCC)S(=O)(=O)c2ccc(C)cc2)CC1)c1ccccc1,,1.58 µM (active)
COc1ccc(OCC(=O)NNC(=O)c2ccc(-c3ccccc3)cc2)cc1,,inactive
COc1ccccc1-c1ccc2ncnc(NCCN3CCOCC3)c2c1,,7.94 µM (active)
C=C(C)C(=O)N1CC2(CC(c3cccc(NC(=O)c4ccccc4)c3)=NO2)C[C@@H]1C(N)=O (stereo partly specified),,inactive
N#Cc1cccc(-c2nc(N3CCNCC3)c3ccccc3n2)c1,,31.6 µM (active)
CS(=O)(=O)Nc1cccc(-c2ccc3ncnc(NCc4cccs4)c3c2)c1,,3.16 µM (active)
CON1C(=O)C(=O)N(OC)C2CCCCC21 (stereo unspecified),,inactive
